# Compounds with a hit are over-represented: about 11% of the library has one in this group of screens.
# BAZ2B inh = inhibitors of human BAZ2B bromodomain. Q9UIF8. AlphaScreen BAZ2B-H3K14Ac peptide displacement. Potency, µM (top dose mostly 114 µM), hits mostly inhibitors. hit rate 4.4% among 360,000. AID 504333; also: nearly all actives have a fitted effect of over 60% in size
#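 Inhibition is scored as reduced AlphaScreen emission. The BAZ2B/b-H3(5-23)K14Ac complex (50 nM each) in PBS pH 7.4, 0.01% Tween-20 meets compound (up to 110 uM) for 30 min at RT before bead addition.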
# G9a inh = G9a (human) methyltransferase inhibition. Q96KQ7. G9a H3K9 monomethylation, AlphaScreen, 2 h. Potency, µM (highest dose often 102 µM), hits mostly inhibitors. hit rate 8.8% among 350,000; also: nearly all actives have a fitted effect of over 75% in size
#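 Quantitative HTS format: methyltransferase activity on a biotin-tagged H3K9 peptide is measured by AlphaScreen, using a rabbit anti-monomethyl-H3K9 antibody with streptavidin donor and anti-IgG acceptor beads. Final levels are 20 nM enzyme, 500 nM peptide, 20 uM SAM; 2 h RT.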
# JMJD2A Tudor = blocks the human JMJD2A Tudor domain; hit rate 4.4% among 390,000; AlphaScreen JMJD2A-Tudor / H3K4me3 peptide binding; Potency, µM (highest dose often 114 µM), hits mostly inhibitors; AID 504339; O75164; also: nearly all actives have a fitted effect of over 50% in size
# HP1b chromo inh = blocks HP1-beta chromodomain binding to methylated histone tails. AlphaScreen HP1-beta / biotin-H3K9me3 peptide binding. hit rate 0.56% among 390,000. P83916. AID 540317. Potency, µM (series often up to 114 µM), usual class: inhibitors; also: nearly all actives have a fitted effect of over 70% in size
#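 HP1-beta protein (50 nM final) preincubated 30 min at room temperature with biotinylated H3(1-18)K9me3 peptide (50 nM) in PBS pH 7.4, 0.01% Tween-20, then compound added for 30 min. AlphaScreen streptavidin donor/nickel chelate acceptor beads (10 ug/mL final), 30 min dark, luminescence read.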
# L3MBTL1 inh = inhibitors of human L3MBTL1 | Potency, µM (titrated, usually from 57.1 µM), hits mostly inhibitors | hit rate 0.66% among 230,000 | Q9Y468 | AlphaScreen L3MBTL1–H3K9me1 peptide binding; also: nearly all actives have a fitted effect of over 60% in size
# Target sequence (Q9Y468 whole entry, looked up): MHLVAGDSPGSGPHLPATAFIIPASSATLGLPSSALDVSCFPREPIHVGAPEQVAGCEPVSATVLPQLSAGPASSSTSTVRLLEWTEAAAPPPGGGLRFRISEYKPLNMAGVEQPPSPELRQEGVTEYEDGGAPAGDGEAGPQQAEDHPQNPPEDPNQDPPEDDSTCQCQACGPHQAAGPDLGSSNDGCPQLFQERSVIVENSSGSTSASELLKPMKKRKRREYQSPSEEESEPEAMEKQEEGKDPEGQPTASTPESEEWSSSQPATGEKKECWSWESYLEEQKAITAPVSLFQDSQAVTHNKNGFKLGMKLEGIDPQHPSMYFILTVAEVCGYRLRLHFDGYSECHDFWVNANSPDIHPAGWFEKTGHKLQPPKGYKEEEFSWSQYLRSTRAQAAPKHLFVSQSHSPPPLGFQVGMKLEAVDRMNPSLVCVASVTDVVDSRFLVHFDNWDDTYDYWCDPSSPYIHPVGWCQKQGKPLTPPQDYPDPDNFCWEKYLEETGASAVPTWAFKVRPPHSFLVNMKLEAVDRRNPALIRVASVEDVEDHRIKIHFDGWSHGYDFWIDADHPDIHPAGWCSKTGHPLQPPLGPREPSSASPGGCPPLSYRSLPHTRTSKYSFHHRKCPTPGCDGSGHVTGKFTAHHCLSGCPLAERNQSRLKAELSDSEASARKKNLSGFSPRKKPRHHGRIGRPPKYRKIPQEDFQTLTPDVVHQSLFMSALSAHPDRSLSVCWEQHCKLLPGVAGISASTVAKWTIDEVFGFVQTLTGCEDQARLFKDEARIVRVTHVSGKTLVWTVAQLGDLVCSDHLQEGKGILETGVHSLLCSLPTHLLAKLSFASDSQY
#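 AlphaScreen assay: L3MBTL1 (50 nM final) was preincubated 30 min at room temperature with biotinylated H3(1-15)K9me1 peptide (75 nM final), then 30 min with library compounds; streptavidin donor and nickel chelate acceptor beads (10 ug/mL final) added, 30 min dark.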
# A number is an active result; i = inactive; ? = inconclusive; nt = not tested or not shown; ! = repeats disagree; [ ] = remark or other dose. Calls follow the shape of the dose curve; as a rule, active = well fitted inhibition curve with a large enough effect; inconclusive = small, poorly fitted or top-dose-only effect; inactive = no such curve, though single readings can be large or run the other way.
SMILES,BAZ2B inh,G9a inh,JMJD2A Tudor,HP1b chromo inh,L3MBTL1 inh
COc1ccc(N2CCN(C(=O)c3cn(CC(C)C)c(=O)c4c3c3ccccc3n4C)CC2)cc1,25.1µM,?,35.5µM,?,nt
COc1cc2ccccc2cc1C(=O)N(CCN(C)C)c1nc2c(F)cc(F)cc2s1,?,32µM,?,i,nt
Cc1occc1C(=O)/C(C#N)=C/c1ccc(O)c(Br)c1,i,50µM,i,i,nt
COc1cc(N=c2ssnc2Cl)cc(OC)c1OC,28µM,?,?,i,i
COc1ccc(-c2noc(CSc3nnc(C)n3-c3ccc(C)cc3)n2)cc1,i,i,i,i,nt
CN(C)Cc1nnnn1-c1ccccc1,i,i,i,i,i
O=C(c1ccc2c(c1)N(Cc1cccc(Cl)c1)C(=O)c1ccccc1S2(=O)=O)N1CCC(Cc2ccccc2)CC1,i,i,i,i,nt
CC(/C=N/Nc1nc(C)cc(C)n1)=C\c1ccc(C(C)C)cc1,i,40µM,i,?,i
CCC1CCCCN1S(=O)(=O)c1cc2c(cc1C)NC(=O)CO2 (centres undefined),i,i,i,i,nt
CSc1nc(N)nc2c1ncn2CC(=O)N1CCN(c2ccccn2)CC1,nt,nt,i,i,i
CCOC(=O)c1ccc(N2C(=O)c3n[nH]c(-c4ccco4)c3C2c2cccc([N+](=O)[O-])c2)cc1 (centres undefined),11.2µM,?,?,?,i
Cc1nc(SCC(=O)Nc2nc3ccccc3s2)c(C#N)c(C)c1C,i,10µM,i,i,i
CCSc1nnc(NC(=O)c2cnccn2)s1,i,i,79µM,i,i
COc1ccc2ccn(S(=O)(=O)c3ccccc3)c2c1,i,i,i,i,i
O=C(CSc1nc2c([nH]c3ccccc32)c(=O)n1-c1cccc(Cl)c1)N1CCc2ccccc21,i,i,i,i,nt
O=C(NCc1ccccn1)C(=O)NN=C1CCCCCCCCCCC1,i,i,i,i,i
CC(=Nc1ccccc1)C1=C(O)COC1=O,?,i,i,i,nt
COc1cc(C2C(C#N)=C(N)Oc3cc(C)oc(=O)c32)cc(OC)c1OC (centres undefined),i,i,i,i,i
c1ccc2[nH]c(CN3CCOCC3)nc2c1,i,i,i,i,nt
Fc1ccc(N/N=C2/CC(c3ccccc3)Oc3ccccc32)c(F)c1 (centres undefined),?,10µM,?,i,i
CCN(CC)CCNC(=O)c1c(O)c2cccc3c2n(c1=O)CCC3,i,56µM,i,i,i
Cc1cc(N=Nc2ccccc2)c(NCC(O)C(O)C(O)CO)cc1C (centres undefined),16µM,20µM,45µM,?,nt
O=S1(=O)CCN(Cc2cccc(Cl)c2)CC1,i,i,i,i,i
COc1cc(C(=S)N2CCOCC2)cc(OC)c1OC(=O)c1ccccc1[N+](=O)[O-],i,?,i,i,i
COc1cccc(CNC(=O)CSc2n[nH]c(-c3ccccc3Cl)n2)c1,i,i,i,i,nt
SMILES,BAZ2B inh,G9a inh,JMJD2A Tudor,HP1b chromo inh,L3MBTL1 inh
CCCCN(C(=O)c1ccc2c(c1)OCO2)c1ccccc1,i,50.1µM,i,i,i
O=C(CCN1C(=O)/C(=C/c2ccccc2F)SC1=S)Nc1ccccn1,?,i,i,i,nt
COc1ccc(Nc2nnc(SCC(=O)NC3CCS(=O)(=O)C3)s2)cc1 (centres undefined),i,14µM,i,i,i
CCOC(=O)c1cccc(Nc2ccc3cc(S(=O)(=O)N4CCCCC4)ccc3n2)c1,i,i,i,i,nt
COc1ccc(-n2cccc2/C=C2\C(=N)N3N=C(C(C)C)SC3=NC2=O)cc1,?,?,i,i,i
O=C(Nc1cc(Cl)ccc1Cl)c1ccco1,i,i[0.501 µM],i,i,i[2.29 µM]
CN1CCN(C(=S)C(=O)Nc2ccc(Br)cc2)CC1,i,2.5µM,89µM,?,i
COc1cccc(N2CCN(CC(=O)NC(=O)NCc3ccco3)CC2)c1,i,i,i,i,nt
Brc1ccc(-c2csc(NNC3=NCCCCC3)n2)cc1,35µM,13µM,?,i,i
CCOC(=O)c1c(C)[nH]c(C)c1C(=O)COC(=O)c1ccc(Cl)c(S(=O)(=O)NCc2ccccc2)c1,?,?,56µM,i,nt
C=CCCC(=O)Nc1nc(C)c(-c2csc(Nc3cc(OC)ccc3OC)n2)s1,50µM,10µM,35µM,?,i
c1ccc(Nc2nc(-c3cccnc3)cs2)nc1,i,i[0.0925 µM],i,i,i
Fc1ccccc1N1CCN(Cc2cccnc2)CC1,56µM,28µM,1.6µM,?,i
O=[N+]([O-])c1ccc(N/N=C/c2sc(N3CCOCC3)nc2-c2ccccc2)c(S(=O)(=O)Nc2ccccc2Cl)c1,?,71µM,i,i,i
O=S(=O)(c1ccccc1)N1CCC[C@@]2(CCN(c3ccncc3)C2)C1,nt,i[12.7 µM],nt,nt,nt
O=C1C=CC(=O)N1c1ccc2c(c1)Cc1cc(F)ccc1-2,nt,nt,i,i,nt
COc1ccc(C(=O)Nc2nc3ccc(S(C)(=O)=O)cc3s2)cc1,i,?,i,i,i
Cc1cccc(Cc2cnc(NC(=O)CN3C(=O)/C(=C/c4ccccc4)SC3=S)s2)c1,?,40µM,i,?,nt
CCCN1CNc2c(c(=O)[nH]c(=S)n2CCc2ccc(C)c(C)c2)C1,nt,nt,i,i,nt
Cc1ccc(C)c(S(=O)(=O)Nc2ccc(O)c3ccccc23)c1,50µM,28µM,50µM,16µM,i
CN(C)c1ccc(NS(=O)(=O)c2cc(Cl)ccc2Cl)cc1,35µM,8.9µM,56µM,50µM,i
NCc1cc2c3c(c1)CCCN3CCC2,50µM,16µM,i,i,nt
CC(C)Cn1c(SCC(=O)N(C)c2c(N)n(Cc3ccccc3)c(=O)[nH]c2=O)nc2ccccc21,i,16µM,i,?,i
CCOc1ccc(-n2nc(CO)c(C(=O)NCc3ccccn3)n2)cc1,i,i,i,i,nt
S=C(NCCCCN(Cc1ccc(Cl)cc1)c1ccc(Br)cn1)NCCCc1cnc[nH]1,nt,nt,44.7µM,25.1µM,nt
SMILES,BAZ2B inh,G9a inh,JMJD2A Tudor,HP1b chromo inh,L3MBTL1 inh
COc1ccc(CC(=O)n2[nH]c(=O)c3ccccc3c2=O)cc1OC,i,nt,i,i,i
Brc1ccc(-c2cnnc(N3CCCC3)n2)cc1,i,70.8µM,i,i,i
CCOc1ccccc1CN1CCN(Cc2ccc3cc(F)ccc3n2)CC1CCO (centres undefined),i,79µM,i,i,i
Cc1ccc(NC(=O)C2C3C=CC4(CN(Cc5cccnc5)C(=O)C24)O3)cc1F (centres undefined),i,45µM,i,i,i
Cc1cccc(NC(=O)CCS(=O)(=O)c2cc(Br)cc3c2N(C(=O)C2CC2)CC3)c1,i,i,i,i,nt
CCOC(=O)c1sc2cc([N+](=O)[O-])cc(SCC(C)C)c2c1N,i,i,39.8µM,?,nt
COc1ccc(C(=O)Nc2ccc(-c3n[nH]c(=S)o3)cc2)cc1,?,1.8µM,?,i,nt

# Assay outcomes deposited in PubChem BioAssay by National Center for Advancing Translational Sciences (NCATS).
